A selection: hits, their analogues and other compounds. The true share with any hit is near 8.9%.
KB-V1 MDR tox: KB-V1 MDR subline cytotoxicity; KB-V1 MDR cells viability, CellTiter-Glo, 72 h; Potency, µM (series often up to 46.1 µM), actives largely listed as cytotoxic; actives 3.4% (n = 400,000); AID 1347076; further: nearly all actives have a fitted effect of over 60% in size
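Potencies derive from concentration-effect curves fitted to normalized luminescence (CellTiter-Glo) of KB-V1 cells treated for 72 h at 37 degrees C in phenol-red-free DMEM containing 10% FBS.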
SW480 rereplic: induces DNA re-replication in SW480 colon adenocarcinoma cells. AID 624297. SW480 DNA re-replication, Hoechst DNA content imaging, 48 h. Potency, µM (highest dose often 46.1 µM), actives largely listed as activators. actives 1.8% (n = 340,000); further: nearly all actives have a fitted effect of over 55% in size
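Compounds, transferred as 23 nL by pin tool, were incubated with cells for 48 hr; DNA content per nucleus was then quantified by Hoechst staining and fluorescence plate imaging.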
DRD3 antagonist: blocks the human D3 dopamine receptor; D3R cells, DiscoveRx beta-arrestin luminescence, antagonist mode; hits give low values; max response, negative = inhibition, %; actives 2.5% (n = 360,000); AID 652054; in the data active means max response below about -50%; inconclusive means no clear call, values can overlap the other calls
Target sequence (P35462 whole entry, looked up): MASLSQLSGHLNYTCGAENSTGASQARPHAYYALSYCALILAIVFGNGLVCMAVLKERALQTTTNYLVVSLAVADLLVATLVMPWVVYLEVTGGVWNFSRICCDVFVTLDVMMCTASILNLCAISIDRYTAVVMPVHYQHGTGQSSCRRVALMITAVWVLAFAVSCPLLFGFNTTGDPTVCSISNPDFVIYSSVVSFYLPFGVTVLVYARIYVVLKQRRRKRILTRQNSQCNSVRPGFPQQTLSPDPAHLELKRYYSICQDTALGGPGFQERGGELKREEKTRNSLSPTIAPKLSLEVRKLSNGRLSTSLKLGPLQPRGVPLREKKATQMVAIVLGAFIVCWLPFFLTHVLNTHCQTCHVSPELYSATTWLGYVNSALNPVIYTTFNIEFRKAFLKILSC
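Cells plated overnight at 1500 cells/well, then exposed to library compounds with dopamine controls for 90 minutes at 37 degrees C. DiscoveRx reagent added for 30–60 minutes at room temperature; luminescence read, quantitative HTS format.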
KB-3-1 cytotox: KB-3-1 parental cell cytotoxicity. KB-3-1 viability, CellTiter-Glo ATP luminescence, 72 h. Potency, µM (titrated, usually from 46.1 µM), hits mostly cytotoxic. actives 1.4% (n = 400,000). AID 1347075; further: nearly all actives have a fitted effect of over 60% in size
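Screening of KB-3-1 cells (DMEM, 10% FBS, phenol-red free) ran from lowest to highest compound concentration; after 72 h at 37 °C viability was read luminescently and curves fitted.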
D3 ag: agonists of human D3 dopamine receptor; max activation, %; D3R DiscoveRx beta-arrestin cells, luminescence, 90 min; P35462; AID 652048; actives 0.58% (n = 410,000); in the data active means max activation above about 30%
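Agonist-mode cell screen: cells plated at 1500/well and incubated overnight at 37 °C, then exposed to library compounds for 90 min at 37 °C. Detection reagent was added for 30–60 min at room temperature, and luminescence was read.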
MCF10A rereplic: induces DNA re-replication in MCF 10a normal breast cells; MCF 10A DNA re-replication, Hoechst nuclear intensity, 48 h; Potency, µM (series often up to 46.1 µM), most hits filed as activators; actives 2.9% (n = 350,000); further: nearly all actives have a fitted effect of over 50% in size
Hits are given with their value; 0 = inactive; ? = inconclusive; - = no result given; [ ] = dose if it differs, or a comment. Unless noted, the call rests on the fitted dose curve; in most records, active means well fitted curve in the direction sought with a large enough effect; inconclusive means small, poorly fitted or top-dose-only effect, or another doubt; inactive means no such curve, though single readings can be large; an effect the other way counts as inactive or inconclusive.

SMILES	KB-V1 MDR tox	SW480 rereplic	DRD3 antagonist	KB-3-1 cytotox	D3 ag	MCF10A rereplic
CN(C)C1CCN(Cc2cc(COCc3ccccc3)c3cccnc3c2O)C1 (configuration not stated)	0	?	-	?	-	?
O=C(Nc1ncccc1O)c1ccc(S(=O)(=O)Nc2ccccc2)cc1	9.2µM	0	0	10µM	0	0
CCc1ccc(S(=O)(=O)c2nnn3c2nc(Nc2cc(OC)ccc2OC)c2sccc23)cc1	0	-	-	0	0	-
C=CCc1ccc(OCCn2cncn2)c(OC)c1	0	0	0	0	0	0
CCS(=O)(=O)c1ccc(N=Nc2ccc(O)c3ncccc23)c(OC)c1	?	4.61µM	?	14.6µM	0	?
Cc1cccc(NC(=O)Cn2cc(S(=O)(=O)c3ccc(F)cc3)c(=O)c3cc4c(cc32)OCO4)c1	0	-	-	0	0	-
Cc1ccc(C(=O)c2cn(CC(=O)NCc3ccccc3Cl)c3nc(C)ccc3c2=O)cc1	-	-	-	-	0	-
C[C@H]1CN=C(N(C)C)N1CC1CCC(C(C)(C)C)CC1 (some centres not stated)	0	0[9.22 µM]	0	?	0	?
COc1ccc2c(c1)sc1ncc(C(=O)NCc3cccc(C)c3)c(=O)n12	?	-	-	0	0	-
Cc1nn(Cc2cccc(C(=O)O)c2)c(C)c1[N+](=O)[O-]	?	0	0	0	0	0
Cc1cc([N+](C)(C)C)cc(C)c1/C=C/c1ccnc2ccccc12	0	-	-	0	-	-
Cc1ccc(-c2nc3cnccn3c2Nc2c(C)cccc2C)o1	0	?	0	0	0	21µM
CN(CC(=O)Nc1ccc(Cl)cc1)C(=O)CCc1nc2sc3c(c2c(=O)[nH]1)CCCC3	0	?	0	0	0	18.4µM
Cc1nn(-c2ccccc2)c2sc(C(=O)NCCN3CCOCC3)cc12	0	0	-71	0	0	?
COc1ccc2cc(C(=O)C3CCCN(C(=O)c4ccnn4C)C3)ccc2c1 (configuration not stated)	16.4µM	?	0	0	0	?
COc1ccc(NC(=O)CSc2nc(-c3cccc(C)c3)[nH]c2-c2ccccc2)cc1OC	?	-	-	?	0	-
CCN(CC(=O)Nc1c(F)cccc1F)C(=O)CCc1nc2ccccc2c(=O)[nH]1	0	29.1µM	0	0	0	0
CCN(C(=O)c1cc2c(s1)-c1c(C)cccc1OC2)c1cc(C)ccc1C	0	-	-	0	0	-
COc1ccc(C(CNC(=O)c2cccc(NS(=O)(=O)c3ccc(C)c(F)c3)c2)N(C)C)cc1 (configuration not stated)	0	0	-59	0	0	0
COc1ccc(C(=O)On2c(-c3ccc(Br)cc3)nc3ccccc3c2=O)cc1	?	?	0	?	0	9.2µM
O=C(CCN1CCc2ccccc2C(c2ccccc2)C1)c1ccc2c(c1)OCCO2 (configuration not stated)	?	?	?	?	0	5.17µM
O=S1(=O)CCOC[C@H](c2ccccc2)N1Cc1ccc(F)cc1	0	-	-	0	-	-
O=C(NCCc1ccccc1)C(=O)NCC1CCCN1S(=O)(=O)c1ccccc1 (configuration not stated)	12µM	18µM	0	?	0	23µM
CC(C)C(=O)Nc1nnc(S(=O)(=O)N(C)Cc2ccc(F)cc2)s1	0	-	-	0	0	-
Nc1nc(N)c(S(=O)(=O)c2ccccc2)c(Nc2ccccc2)n1	0	-	-	0	0	-
CCOC(=O)c1ccc(NC(=S)NN2CCOCC2)cc1	0	0	0	0	0	23.1µM
CCC1CCc2sc(C(=O)NCC(c3ccc(OC)cc3)N3CCCC3)cc2C1 (configuration not stated)	9.2µM	?	-89	?	0	?
CC(C)CN1CCc2nc(Nc3ccc(F)cc3F)ncc2C1	0	-	-	0	0	-
N#C/C(=C\c1ccc(O)c([N+](=O)[O-])c1)C(=O)NCc1ccccc1	0	0	0	?	0	?
COC(=O)c1ccc(NC(=O)Cn2ccn3nc(-c4ccc(OC)cc4)cc3c2=O)cc1	0	-	-	0	0	-

Source: PubChem BioAssay
